A selection follows.
aSyn UTR act: Activators working through SNCA 5'UTR binding (MLPCN); alpha-synuclein 5'UTR reporter, activators screen; activity score, % (tested at 7.5 µM), hits read low; 7.1% of 300,000 active; in the data active = activity score below about -60%
Of the large screens only hits and unclear results are named; the others gave an inactive call.

O=C(/C=C/c1ccccc1Cl)NNC(=O)c1cccs1	aSyn UTR act -83
CC(C)(C)c1ccc(C(=O)NCc2ccc(Cl)cc2)cc1	aSyn UTR act -75
Cc1ccc(C(=O)Nc2cccc3cccnc23)cc1Br	aSyn UTR act -178.0
COc1ccc(NC(=O)c2noc3c2CCCCC3)cc1	aSyn UTR act -100.4
O=C(Nc1ccc(Br)cc1)C1Cc2ccccc2O/C1=N\O (configuration not stated)	aSyn UTR act -158
COc1cccc2cc(-c3ccnc(N)n3)oc12	aSyn UTR act -80.1
O=[N+]([O-])/C(C(Cl)=C(Cl)Cl)=C(\Nc1ccc(F)cc1)n1cncn1	aSyn UTR act -102.4
COc1ccc(C(=O)N/N=C(\C)c2cccc(NC(=O)c3ccc(F)cc3)c2)c(OC)c1	aSyn UTR act -66
Cn1nc(-c2ccc(Cl)cc2)c2cc(C(=O)NCCCN3CCOCC3)sc21	aSyn UTR act -134
Cc1ccc(OCC(=O)c2cc(C)n(CC(F)(F)F)c2C)c([N+](=O)[O-])n1	aSyn UTR act -72.3
COc1ccc2[nH]c(C(=O)NCCc3ccccc3)cc2c1	aSyn UTR act -92
Cc1cccc(-n2c(SCC(=O)Nc3ncc(Cl)cc3Cl)nc3ccccc32)c1	none
CCCC(=O)c1ccc(N2CCCCC2)c(F)c1	aSyn UTR act -126.1
Cn1c(NCc2ccc(Cl)cc2)nc2ccccc21	aSyn UTR act -100
CC(C)(C)C(=O)Nc1nc2c(s1)CN(Cc1ccccc1)CC2	aSyn UTR act -92
Cc1ccc(S(=O)(=O)CCC(=O)N(CCCN2CCOCC2)c2nc3ccccc3s2)cc1	aSyn UTR act -119
COc1cc(/C=c2\sc3n(c2=O)CCCN=3)ccc1O	aSyn UTR act -102
C=CCn1cccc(C(=O)Nc2ccc(C)cc2)c1=O	aSyn UTR act -133
CCN(/C=N/c1sc2c(c1C#N)CCCCC2)CC	aSyn UTR act -142
O=C(NCCS(=O)(=O)NCCc1ccccc1)c1ccc2c(c1)OCO2	aSyn UTR act -120
COc1ccc(CC(=O)n2nc(-c3ccc(Cl)cc3)nc2NCc2ccco2)cc1	aSyn UTR act -105.2
Oc1c(/C=N/Nc2cccc3cccnc23)ccc2ccccc12	aSyn UTR act -164
O=[N+]([O-])c1ccc(O)c(/C=N/Nc2ncnc3c2cnn3-c2ccccc2)c1	none
COc1ccccc1-c1ccc(NC2CCCCC2)nn1	aSyn UTR act -140
O=[N+]([O-])c1cc([N+](=O)[O-])c2c(=Nc3ccccc3)n(-c3ccccc3)n(O)c2c1	aSyn UTR act -77
CCOC(=O)c1cc(C(=O)Nc2ccc(C)c(F)c2)nn1C	aSyn UTR act -224
COc1ccc2nc(N(CCN(C)C)C(=O)c3ccc4c(c3)OCCO4)sc2c1	aSyn UTR act -72
Cc1ccc(NC(=O)CSCc2ccco2)cc1	aSyn UTR act -129.7
Cc1ccccc1NC(=O)c1cnn(-c2ccccc2)c1C	aSyn UTR act -164.3
COc1ccccc1/C=C/C=N/NC(=O)c1ccccn1	aSyn UTR act -74
N/C(=N\OC(=O)C1CCCCC1)c1ccccn1	aSyn UTR act -119
CCOC(=O)C1(CCc2ccccc2)CCN(C(=O)Cc2nonc2C)CC1	aSyn UTR act -77.6
CC(=O)Nc1ccc(/C=N/Nc2nncc3ccccc23)cc1	aSyn UTR act -126
O=C(Nc1ccc2nc(-c3cccs3)[nH]c2c1)c1ccco1	aSyn UTR act -183
Cn1ccnc1CN1CCCCC1C(=O)Nc1ccc(Oc2cccnc2)cc1 (configuration not stated)	aSyn UTR act -77
Cc1cccn2c(=O)c3cc(C(=O)NCCN4CCOCC4)c(=N)n(CCc4ccccc4)c3nc12	aSyn UTR act -128
Clc1ccc(CN=C2Nc3ccccc3CS2)cc1	aSyn UTR act -182
CCc1ccc(OCC(=O)N2CCc3ccccc32)cc1	aSyn UTR act -190
Cc1cc(Cl)c2oc(C(=O)N(C)Cc3ccon3)c(C)c2c1	aSyn UTR act -104
O=C(Nc1ccc(F)cc1)c1csc(Cc2ccccc2)n1	aSyn UTR act -110.1
CCCCc1ccc(-c2nc(-c3ccncc3)no2)cc1	none
COc1c(C)cccc1C(=O)Nc1ccc(CN2CCCCC2)cc1	aSyn UTR act -101
O=C(CCc1nnc(CCCc2ccccc2)o1)NC(C1CC1)C1CC1	aSyn UTR act -146
c1ccc(-c2cc(-c3ccccc3)on2)cc1	aSyn UTR act -152.5
COc1cccc(C2=NOC(C(=O)N3CCOCC3)C2)c1 (configuration not stated)	aSyn UTR act -101
S=C(NN=C1CCCCCC1)Nc1ccc(Cl)cc1	aSyn UTR act -71
CN(Cc1cccnc1)C(=O)c1cc(COc2ccc3c(c2)CCCC3)on1	aSyn UTR act -127
O=C1c2sc3nc4ccccc4n3c2C(=O)N1c1ccccc1Cl	aSyn UTR act -72
COc1ccc(CNc2nc3ccccc3n2C)c(OC)c1	aSyn UTR act -88
Nn1c(SCC(=O)Nc2ccc(F)cc2F)nnc1-c1cccnc1	aSyn UTR act -89
Cc1ccccc1C(=O)/C(C#N)=N/Nc1c(C)n(C)n(-c2ccccc2)c1=O	none
Cc1cccnc1Nc1nc(-c2ccc(O)c(O)c2)cs1	aSyn UTR act -232
Cc1cnc(NC(=O)CSc2ccccc2)s1	aSyn UTR act -108.4
CCc1nonc1NC(=O)c1oc2ccccc2c1C	aSyn UTR act -75
O=C(N/N=C/c1ccccc1C(F)(F)F)c1ccc(O)cc1	aSyn UTR act -135
CCc1cccc(NC(=O)COc2ccccc2)c1	aSyn UTR act -92
Cc1ccc(NC(=O)Nc2cccc([N+](=O)[O-])c2)nc1	aSyn UTR act -113
CC(=O)Nc1ncc(N=Nc2cccc(C(F)(F)F)c2)s1	aSyn UTR act -79
O=C(NCCC1=CCCCC1)c1ccc(CN2CCOCC2)cc1	aSyn UTR act -73
O=C1CC(/C=C/c2ccc([N+](=O)[O-])cc2)=Nc2ccccc2N1	aSyn UTR act -112.1
CCCn1nc(NC(=O)COC)c2cc3cc(C)ccc3nc21	aSyn UTR act -96
CCCN1CCC(=O)N([C@H](CSc2ccccc2)c2ccccc2)CC1	aSyn UTR act -72
CC(=O)Nc1nc(-c2ccc3c(c2)CCN3C(=O)C2CC2)c(C)s1	aSyn UTR act -255
CCOC(=O)C1CCCN(C(=O)CSCc2ccccc2)C1 (configuration not stated)	aSyn UTR act -112
Cn1c2c(c(=O)n(C)c1=O)C(C(F)(F)F)(C(F)(F)F)N=C(c1ccc(Cl)cc1)N2	none
C=CCn1c(SCC(=O)c2[nH]c(C)c(C(=O)OCC)c2C)nc2scc(-c3ccc(OC)c(OC)c3)c2c1=O	none
Cc1ccc(C(=O)CSc2ccccn2)cc1	aSyn UTR act -191.2
N#Cc1ccccc1CSc1nnc(-c2ccncc2)o1	aSyn UTR act -114
Cc1nn(C)c(C(=O)NNC(=S)Nc2ccc(Cl)cc2)c1[N+](=O)[O-]	aSyn UTR act -71.3
Nc1ccc(Cc2nc3c(ccc4ccccc43)[nH]2)cc1	aSyn UTR act -171
O=C(Nc1ccccn1)c1ccc(Br)s1	aSyn UTR act -190.7
CCOc1ccc(Nc2ncnc3c2nnn3Cc2ccccc2)cc1	aSyn UTR act -79.2
O=C(Cc1cccs1)Nc1nnc(-c2ccccc2)s1	aSyn UTR act -211
COCCNC(=O)C(c1cccnc1)N(Cc1ccccc1)C(=O)Cn1nnc2ccccc21 (configuration not stated)	aSyn UTR act -65
O=c1cc(-c2ccc3c(c2)OCCO3)oc2ccc(Cl)cc12	aSyn UTR act -149.4
CC(=O)c1cc(NC(=O)c2ccc(C)cc2)c(=O)oc1/C=C/N(C)C	aSyn UTR act -78.2
c1ccn(-c2ccc(-c3ccn[nH]3)cc2)c1	aSyn UTR act -164
CC(C)(C)N=C1NN=C(c2ccc(Cl)cc2)CS1	aSyn UTR act -108
COc1cccc(/C=N/NC(=O)CCn2nnc3ccccc32)c1	aSyn UTR act -120
Cc1[nH]nc2c1C(c1ccc(-c3ccc(Cl)cc3)o1)C(C#N)=C(N)O2 (configuration not stated)	aSyn UTR act -63
CC(C)(C)C(=O)Nc1nnc(SCc2ccc(F)cc2)s1	aSyn UTR act -82
Cc1ccc(OCC(=O)c2cc(C)n(C3CC3)c2C)c([N+](=O)[O-])n1	aSyn UTR act -94.0

Assay outcomes (PubChem)
